Measured values published in PubChem BioAssay AID720504 (National Center for Advancing Translational Sciences (NCATS), 2013).
About 10,000 (2.8%) of roughly 360,000 compounds were called active. Inconclusive results (about 4%) are left out. This is one part of a sample in which actives are shown more often than they occur. Values without a mark were called inactive. Calls follow the shape of the dose curve; as a rule, active = well fitted inhibition curve with a large enough effect; inconclusive = small, poorly fitted or top-dose-only effect; inactive = flat fitted curve, though single readings scatter.

target: Serine/threonine-protein kinase PLK1 (Homo sapiens) (UniProt P53350); experiment: qHTS for Inhibitors of PLK1-PDB (polo-like kinase 1 - polo-box domain): Primary Screen; conditions: Plk1 PBD binding of FITC phosphopeptide, fluorescence polarization; also: nearly all actives have a fitted effect of over 65% in size; as to max response, negative = inhibition: series mostly up to about 57 µM
% is scaled to controls: 0 for no effect and ±100 for the full control effect; potency is read from the fitted curve at half-maximal effect.

Sequence of Serine/threonine-protein kinase PLK1 (Homo sapiens) (P53350 whole entry, looked up, the tested form may be a part): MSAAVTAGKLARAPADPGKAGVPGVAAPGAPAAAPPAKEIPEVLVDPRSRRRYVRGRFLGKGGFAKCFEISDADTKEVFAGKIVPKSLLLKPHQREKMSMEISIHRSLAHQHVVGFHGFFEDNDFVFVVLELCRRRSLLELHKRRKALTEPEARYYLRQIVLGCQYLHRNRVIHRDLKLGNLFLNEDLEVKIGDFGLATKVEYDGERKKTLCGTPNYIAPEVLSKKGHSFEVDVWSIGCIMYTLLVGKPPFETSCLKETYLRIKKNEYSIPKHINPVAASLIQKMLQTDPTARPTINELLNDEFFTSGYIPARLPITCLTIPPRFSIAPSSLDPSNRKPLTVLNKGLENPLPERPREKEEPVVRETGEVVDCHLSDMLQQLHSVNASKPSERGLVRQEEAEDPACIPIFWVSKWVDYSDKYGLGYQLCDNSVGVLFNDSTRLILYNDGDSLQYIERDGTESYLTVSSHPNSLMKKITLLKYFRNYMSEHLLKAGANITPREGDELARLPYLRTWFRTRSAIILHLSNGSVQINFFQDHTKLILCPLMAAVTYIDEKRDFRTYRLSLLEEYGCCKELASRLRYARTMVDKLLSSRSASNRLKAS

Compound	Potency	max response, negative = inhibition
O=c1[nH]c2ccccc2n1C1CCN(C(c2ccccc2)c2nnnn2Cc2ccccc2)CC1 (stereo not drawn)		3.89%
CC(=NCC1CCCO1)c1c(O)n(-c2ccccc2)c(=O)[nH]c1=O (stereo not drawn)		-9.8%
COc1ccccc1N=Nc1c(O)[nH]c(=S)[nH]c1=O		13.3%
CC=C(C)C(=O)OC1CCN2CC=C(COC(=O)C(O)(C(C)OC)C(C)(C)O)C12 (stereo not drawn)		-10.3%
O=C(COc1ccc2ccccc2c1)N1CCN(Cc2ccncc2)CC1		-21.6%
C[N+]12CN3CN(CN(C3)C1)C2		-1.32%
O=C1NC(=O)N(c2ccccc2)C(=O)/C1=C/c1ccc([N+](=O)[O-])s1	2.67 µM (active)	
S=C(NCCc1ccccc1)N1Cc2cc(N3CCOCC3)ccc2-n2nncc2C1		-7.87%
CN1CCN(C(=O)COc2ccc(C(C)(C)C)cc2Br)CC1		-4.1%
O=c1[nH]c(=S)[nH]c(O)c1/C=C1\C=Nc2ccccc21	1.19 µM (active)	
CC/C(=N\NC(=O)c1ccccc1O)c1c(O)n(Cc2ccccc2)c(=O)[nH]c1=O	16.8 µM (active)	
CCOC(=O)[C@]12Cc3ccccc3[C@H]1N(C1CCCCC1)C(=O)c1cc(OC)ccc12	10.6 µM (active)	
COc1cccc(N2C(=O)NC(=O)/C(=C\c3cn(C)c4ccccc34)C2=O)c1	9.47 µM (active)	
O=C(NC(=S)N1C[C@H]2C[C@H](C1)c1cccc(=O)n1C2)c1ccc(F)cc1		-8.97%
CC(=NCc1ccc2c(c1)OCO2)c1c(O)[nH]c(=O)[nH]c1=O		-14.7%
CC[N+](CC)(CC)CCCCCCCCCC[N+](CC)(CC)CC		3.96%
Cc1noc(C)c1CSc1nc2cc(S(=O)(=O)N3CCOCC3)ccc2o1	21.2 µM (active)	
NCCc1c[nH]c2ccc(O)cc12		-10.9%
O=c1[nH]c2ccccc2n1C1CCN(C(c2ccnc3ccccc23)c2nnnn2Cc2ccccc2)CC1 (stereo not drawn)		3%
CCCCC(=O)N/N=C/c1c(O)n(CCC2=CCCCC2)c(=O)[nH]c1=O		-3.58%
ClC(Cl)(Cl)c1ccccc1		-9.92%
O=c1c2ccccc2nc(-c2ccc(Cl)cc2Cl)n1-c1ccncc1		-3.78%

Compound	Potency	max response, negative = inhibition
COc1ccc(-n2c(O)c(C(C)=Nc3ccc4c(c3)CCC4)c(=O)[nH]c2=O)cc1		2.28%
COP(=O)(NS(=O)(=O)c1ccccc1)OC		-7.79%
O=C1NC(=O)C(C/C=C/c2ccccc2)C(=O)N1		-29.7%
O=C(c1cc(S(=O)(=O)N2CCOCC2)ccc1F)N1CCC2(CC1)OCCO2		-4.68%
COc1cc(C(=S)N2CCOCC2)ccc1O	11.9 µM (active)	
CC(C)N(CC#CCC1(O)c2ccccc2-c2ccccc21)C(C)C		4.02%
CC(C)c1ccc(OCC(=O)N2CCN(C)CC2)c(Br)c1		-13.2%
Nc1ccc([N+](=O)[O-])cc1		-16%
COc1ccccc1CN1CCN(C(=O)Cc2ccccc2)CC1		3.36%
CCN1C(=O)C(=Cc2c(C)n(CC(=O)NCC3CCCO3)c3ccccc23)C(=O)N(CC)C1=S (stereo not drawn)	1.06 µM (active)	
Cn1c(C(=O)N2CCC(C(=O)N3CCC4(CC3)OCCO4)CC2)cc2sccc21		-6.93%
COc1ccc(N2C(=O)/C(=C/c3ccco3)C(=O)NC2=S)cc1	2.67 µM (active)	
O=C(O)CCn1cc(C=C2C(=O)NC(=S)NC2=O)c(-c2cccc(Br)c2)n1	4.74 µM (active)	
CC1CCCN1CCC(C(N)=O)(c1ccccc1)c1ccccc1 (stereo not drawn)		-4.65%
COc1cc(C(=O)N2Cc3ccc(Br)cc3-n3nncc3C2)cc(OC)c1OC		-10%
COC(=O)C1=C(c2cc3ccccc3o2)C[C@@H]2CC[C@H]1N2C(=O)NC1CCCCC1		0.442%
O=C1NCN(c2ccccc2)C12CCN(C(c1cccs1)c1nnnn1C1CCCCC1)CC2 (stereo not drawn)		-2.86%
CCOc1ccc(CN(CCCl)CCCl)cc1C(=O)OC	26.7 µM (active)	
CCOc1ccc(C2SCC(=O)Nc3c2c(C)nn3C2CCOC(C)(C)C2)cc1 (stereo not drawn)		-3.25%
C=CCN(CC=C)C(=O)Nc1ccc(OCC)cc1		-8.48%
CC(C)c1ccc(O)c(CN2CCN(c3ccccc3)CC2)c1		6.47%
